Sampled rows, rich in hits. Any-hit rate of the full collection: about 1%.
gsp antagonist: qHTS for Antagonists of gsp, the Etiologic Mutation Responsible for Fibrous Dysplasia/McCune-Albright Syndrome: qHTS; gsp-mutant cells, cAMP HTRF, 30 min; Potency, µM (top dose mostly 76.9 µM), without a hit: at the highest dose activity change, negative = inhibition, actives largely listed as inhibitors; 0.4% of 340,000 active; AID 624288, 2012; calls by dose curve; cell line not stated here;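 further: intracellular cAMP measured with PDE inhibitor Ro 20-1724 present during compound exposure; potency means the concentration at half of the fitted maximal effect; on the % scale 0 is the no-effect control and ±100 the full control effect; nearly all actives have a fitted effect of over 65% in size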
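Measurement of cellular cAMP by homogeneous time-resolved fluorescence following a 30 min compound exposure at 37C. The PDE inhibitor […] was present throughout; the assay buffer was DPBS with 0.05% BSA and 0.005% Tween 20.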
RXFP1 antag: qHTS Assay for Antagonists of the Relaxin Receptor RXFP1; HEK293-RXFP1, relaxin-stimulated cAMP HTRF, 30 min; active compounds read low; activity change, negative = inhibition, % at 57.5 µM; 0.59% of 350,000 active; AID 1259400, 2018;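 active means activity change of -60% or lower, but not beyond a set lower limit; inconclusive means change between -60% and -40%, or beyond the set limit; inactive means change above -40%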; further: on the % scale 0 is the no-effect control and ±100 the full control effect
Target sequence (Q9HBX9 whole entry, looked up): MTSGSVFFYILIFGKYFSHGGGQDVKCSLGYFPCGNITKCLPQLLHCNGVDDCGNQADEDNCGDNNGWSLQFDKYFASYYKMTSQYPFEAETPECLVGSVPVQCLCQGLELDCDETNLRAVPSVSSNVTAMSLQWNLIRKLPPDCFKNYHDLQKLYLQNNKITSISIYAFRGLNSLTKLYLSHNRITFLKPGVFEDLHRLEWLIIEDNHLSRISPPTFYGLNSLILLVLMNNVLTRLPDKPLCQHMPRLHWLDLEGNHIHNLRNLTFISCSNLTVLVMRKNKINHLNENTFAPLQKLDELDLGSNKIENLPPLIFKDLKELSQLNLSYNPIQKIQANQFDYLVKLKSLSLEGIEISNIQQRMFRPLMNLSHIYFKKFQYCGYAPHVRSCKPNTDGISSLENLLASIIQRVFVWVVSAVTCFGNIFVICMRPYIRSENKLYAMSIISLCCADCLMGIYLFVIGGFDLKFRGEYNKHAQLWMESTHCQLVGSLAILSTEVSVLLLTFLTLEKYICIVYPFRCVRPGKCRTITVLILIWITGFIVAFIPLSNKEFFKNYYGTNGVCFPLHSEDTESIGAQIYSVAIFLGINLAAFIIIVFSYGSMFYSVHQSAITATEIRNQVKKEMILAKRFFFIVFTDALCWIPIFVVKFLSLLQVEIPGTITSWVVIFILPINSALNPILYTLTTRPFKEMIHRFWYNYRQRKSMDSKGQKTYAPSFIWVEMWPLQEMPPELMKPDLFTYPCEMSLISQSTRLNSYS
Luc counter: Counterscreen for Luciferase (Kinase-Glo TM) Inhibition; 0.28% of 200,000 active; Kinase-Glo luciferase, ATP luminescence, 8 min; Potency, µM (doses to about 38.3 µM), without a hit: at the highest dose activity change, negative = inhibition, most hits filed as inhibitors; further: potency means the concentration at half of the fitted maximal effect; on the % scale 0 is the no-effect control and ±100 the full control effect; nearly all actives have a fitted effect of over 60% in size
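Compounds were added to a substrate mix at pH 7.2 (50 mM imidazole, 10 uM ATP, within the enzyme's linear range), followed by Kinase-Glo detection reagent; luminescence was measured after 8 minutes at ambient temperature.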
miR-21 act: qHTS Assay for Modulators of miRNAs and/orActivators of miR-21; AID 2288, 2010; Potency, µM (top dose mostly 38.3 µM), for inactives: top-dose activity change, positive = activation, most hits filed as activators; 340,000 tested, under 10 active; HeLa miR-21 FLuc reporter, luciferase, 48 h;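 further: % of control where 0% means no effect; miR-21 action dims this reporter so a rising signal means less miR-21 action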
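Using DMEM plus 10% FBS, HeLa miR-21-FLuc cells are incubated with test compounds (final up to about 40uM) for 48 hours; firefly luciferase signal is then imaged following reagent-mediated lysis.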
RXFP1 agonist: qHTS Assay for Agonists of the Relaxin Receptor RXFP1; Relaxin receptor 1 (Homo sapiens), Q9HBX9; AID 2676, 2010; Potency, µM (series often up to 57.5 µM), inactives show top-dose activation, most hits filed as activators; HEK293T-RXFP1 cAMP TR-FRET, 30 min; response scale: percent of porcine relaxin response, buffer zero; 0.3% of 370,000 active; further: potency means the concentration at half of the fitted maximal effect; on the % scale 0 is the no-effect control and ±100 the full control effect; nearly all actives have a fitted effect of over 60% in size
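HEK293 cells stably expressing RXFP1, treated 30 min at 37C with compounds plus PDE4 inhibitor Ro 20174; cAMP measured by HTRF TR-FRET. Normalized to buffer and 29 nM porcine relaxin; EC50 by Hill fit.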
gsp ag: qHTS for Agonist of gsp, the Etiologic Mutation Responsible for Fibrous Dysplasia/McCune-Albright Syndrome: qHTS. gsp mutant cells, cAMP HTRF, 30 min. Potency, µM (highest dose often 76.9 µM), for inactives: top-dose activation (cAMP increase), actives largely listed as activators. 0.13% of 340,000 active; active means well fitted activation curve with a large enough effect; inconclusive means small, poorly fitted or top-dose-only effect, or another doubt; inactive means no such curve, though single readings can be large or run the other way; cell line not stated here;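 further: phosphodiesterase inhibitor Ro 20-1724 added with compounds to block cAMP breakdown; potency means the concentration at half of the fitted maximal effect; nearly all actives have a fitted effect of over 60% in size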
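Cells stably selected in G418 were plated at 2000/well, grown 16-24 hr, then given compounds in DMSO with the PDE inhibitor […] (300 uM solution added) for 30 min at 37C; cAMP was read by HTRF.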
* hit, by the source's call; ? = inconclusive; . = no result given; [ ] = another dose, or the depositor's remark. Unless noted, the call rests on the fitted dose curve; in most records, active means well fitted curve in the direction sought with a large enough effect; inconclusive means small, poorly fitted or top-dose-only effect, or another doubt; inactive means no such curve, though single readings can be large; an effect the other way counts as inactive or inconclusive.

SMILES | gsp antagonist | RXFP1 antag | Luc counter | miR-21 act | RXFP1 agonist | gsp ag
COc1ccc(NC(=O)Cc2ccccc2)cn1 | 7% | 3 | -1% | -8% | 3% | 1%[15.4 µM]
O=C(CN1C(=O)c2ccc(Br)cc2C1=O)NCC1CCCO1 (stereo not drawn) | 13% | 11 | . | 2% | ? | 7.1µM*
Cc1ccsc1/C=N\NC(=O)c1n[nH]c2c1CCC2 | -6% | -5 | 7.1µM* | 18% | 0% | 7%
O=C1c2[nH]nc(-c3ccccc3O)c2C(c2ccccc2)N1Cc1ccco1 (stereo not drawn) | ? | -7 | 6% | 1% | -1% | -31%
CC(C)=C1C(=O)NN(c2ccc(F)c(Cl)c2)C1=O | 3% | -7 | -1% | 0% | -3% | -18%
O=C(COc1ccccc1)N1CCN(c2nnc(-c3ccccc3)c3ccccc23)CC1 | ? | 28 | . | 19% | 3% | -3%
COC(=O)c1sc(NC(=O)c2ccc(C)o2)nc1C | 2% | 12 | 6.3µM* | -51% | -1% | -13%
CN(C)CCNC(=O)CN1C(=O)CCn2nc(-c3cn(C)c4ccccc34)cc21 | . | -24 | . | 0% | -6% | .
CCOC(=O)c1c(-c2ccccc2)cn2ccccc12 | -12% | -8 | -4% | -9% | 2% | ?
O=C1/C(=C/c2ccc(O)cc2)SC(=S)N1CC1CCCO1 (stereo not drawn) | 0% | -73* | . | -34% | -1% | ?
Cc1ccc(-c2cn(-c3ccccc3)c(=S)[nH]2)cc1C | 0% | -77* | . | -36% | -1% | 9%[15.4 µM]
C=C1C(=O)C23C(O)C1CCC2C12CCCC(C)(COC(C)=O)C1C(O)C3(O)OC2 (stereo not drawn) | -5% | -117* | . | . | . | -3%
CN1C(=O)S/C(=C/c2ccccc2OCc2ccc(C(=O)O)cc2)C1=O | 32µM* | 4 | 1% | -3% | 1% | -2%[15.4 µM]
Cc1cc(C)cc(OCCSc2nc3ccc(NC(=O)COc4ccccc4)cc3s2)c1 | . | . | . | 13% | 1% | .
COc1ccccc1NS(=O)(=O)c1cc(C)ccc1C | 6.3µM* | -11 | -4% | -1% | -1% | -21%
COC(=O)c1sc(N2C(=O)C(O)=C(C(=O)c3ccc(C)o3)C2c2ccco2)nc1C (stereo not drawn) | -11% | -6 | . | -5% | -6% | 26%[15.4 µM]
Cc1cc(OCCSc2nnc(-c3cccs3)n2C)ccc1Cl | 35µM* | -13 | -2% | -3% | 0% | 1%
OCCNc1ncnc2c1c(-c1ccccc1)c(-c1ccccc1)n2Cc1ccco1 | -21% | 1 | -1% | -1% | 1% | 1%
Cc1ccc(C)c(NC(=O)CN2C(=O)CCc3cc(S(=O)(=O)N4CCCCC4)ccc32)c1 | . | . | . | 3% | 0% | .
Cc1cccc(OCC(=O)N(Cc2ccc(C(C)(C)C)cc2)Cc2ccco2)c1 | . | -75* | . | ? | -2% | .
Cc1c(O)nc(SCC(=O)Nc2ccc3c4c(cccc24)CC3)n(-c2ccccc2)c1=O | -10% | -14 | 4% | -1% | -1% | -5%[15.4 µM]
CCOC(=O)C1CCN(C2=NC(=O)/C(=C/c3ccc(Cl)cc3)S2)CC1 | -6% | -29 | . | -3% | -3% | 45%
COc1ccc(N=C2NC(=O)/C(=C\C=C\c3ccco3)S2)cc1 | ? | ? | -3% | -22% | 5% | 8%[15.4 µM]
CCOc1ccc(-c2nc(CSCC(=O)N3CCN(c4cccc(OC)c4)CC3)c(C)o2)cc1 | 40µM* | -7 | 4% | ? | 1% | ?
COC(=O)c1sc(N2C(=O)C(O)=C(C(=O)c3ccc(C)o3)C2c2cccs2)nc1C (stereo not drawn) | -33% | -20 | . | -13% | 13µM* | ?
SMILES | gsp antagonist | RXFP1 antag | Luc counter | miR-21 act | RXFP1 agonist | gsp ag
CC1(C)O[C@@H]2[C@H](O1)[C@@H](CO)O[C@H]2n1cnc2c(N)ncnc21 | 7% | . | . | . | 3% | -35%
COc1cccc(CN(C)C(=O)c2cc(COc3ccc4ncccc4c3)on2)c1 | 35µM* | -8 | 2% | 26% | 3% | -6%[15.4 µM]
Oc1ccc(/C=N/n2c(-c3ccco3)csc2=Nc2cccnc2)c(O)c1 | ? | -62* | 3% | 15% | 0% | -4%[15.4 µM]
O=C(OCc1nc2ccccc2[nH]1)C12CC3CC(CC(C3)C1)C2 | 35µM* | 4 | -1% | -6% | 2% | 11%
O=C(COC(=O)C1CCCC1)Nc1cccc(Cl)c1Cl | 6% | -74* | . | . | . | 37%
COc1ccc(CCN2CC(C(=O)NCC(c3ccccc3)N(C)C)CC2=O)cc1OC (stereo not drawn) | 5% | -90* | . | . | . | 5%
COc1ccc(S(=O)(=O)n2nc(C)c(S(=O)(=O)N3CCC(C)CC3)c2C)cc1C | . | . | . | -1% | -1% | .
Cc1cccc(N(C)S(=O)(=O)c2nnc(NC(=O)C3CCCCC3)s2)c1 | . | 3 | . | -10% | 1% | .
CCOC(=O)C(Cc1ccccc1)NC(=O)CCc1nnc2ccc(N3CCOCC3)nn12 (stereo not drawn) | 5% | 29 | . | 0% | 27% | 20µM*
Cc1ccc(NC(=O)Nc2cn(CC(C)C)c(=O)c3ccccc23)cc1N(C)C | . | . | . | -3% | -2% | .
O=C(OCc1cccc([N+](=O)[O-])c1)c1cnccn1 | 16% | 0 | 1% | 1% | 22µM* | 5.6µM*
COC(=O)c1ccccc1S(=O)(=O)Oc1ccc(-c2ccc(C(=O)O)cc2)cc1 | 28µM* | -7 | . | 3% | -1% | 2%[15.4 µM]
CC(=O)N1CCc2cc(Br)cc(S(=O)(=O)N3CCC(C(=O)Nc4cccc(C)c4C)CC3)c21 | . | -1 | . | -3% | 6% | .
CCOC(=O)c1cc(-c2ccc(OC)cc2)n(CCC(=O)NCCc2ccccc2)c1C | . | -62* | . | -8% | 0% | .
O=c1c(N2CCN(c3cccc(Cl)c3)CC2)csc2ccccc12 | . | -16 | . | -10% | 1% | .
O=C(/C=C/Nc1ccc(F)cc1F)c1ccco1 | -11% | -32 | 10µM* | 2% | 0% | 3%[15.4 µM]
COc1cc2nc(Cl)nc(N)c2cc1OC | . | 4 | . | . | . | .
